Screening results from PubChem BioAssay.
VCAM1 pot = potentiators of TNFa-induced VCAM1 expression, primary screen, imaging, HUVEC, TNFa stimulus, immunofluorescence | HUVEC TNFa-stimulated VCAM-1 immunofluorescence, high-content imaging; scaled per plate to unstimulated/TNFa-only wells | activation, % at 2 µM | 93,000 tested, 0.19% active;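 active means activation above the screen mean plus 3 SD, with well images confirming the hit on visual review, cut at about 28% in these data, passing the limit was not always enough; inconclusive means activation above that limit but images do not confirm it; inactive means activation not above that limit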;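 further: signal is the number of cytoplasmic VCAM-1 stained grains per positive cell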
VCAM1 pot conf = potentiators of TNFa-induced VCAM1 expression, confirmation, imaging, HUVEC, triplicate retest; 230 tested, under 10 active; shares compounds with VCAM1 pot; activation, % at 2 µM; HUVEC TNFa-stimulated VCAM-1 immunofluorescence imaging; AID 1034, 2008;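 active means activation above 30% in triplicate retests at 2 µM, then confirmed by visual review of the well images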;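 further: scaled per plate between unstimulated and TNFa-stimulated DMSO control wells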
* hit, by the source's call; ? = inconclusive. The entries come from a sample that favours hits as a whole.

SMILES	VCAM1 pot	others
CN(CCOC(=O)c1ccc2c(c1)OCCO2)Cc1ccccc1	-22
Cc1ccc(NC(=O)/C(C#N)=C/c2ccc(C)s2)c(C)c1	-2
NC(=O)C1CCN(C(=O)CCCCCn2c(=O)[nH]c3ccsc3c2=O)CC1	?	VCAM1 pot conf=-7
COC(=O)c1cccc(Cn2nnc3ccccc3c2=O)c1	12
CCC(CC)C(=O)NCCc1ccc(S(N)(=O)=O)cc1	-13
c1ccc(SCc2nc3ccccc3[nH]2)nc1	13
O=C(O)C1CCN(S(=O)(=O)/C=C/c2ccccc2)CC1	-8
CN(C)NC1CCS(=O)(=O)C1 (stereo unspecified)	-1
CCCCN(CCCNC(=O)c1c(C)cc(=O)oc1C)c1ccccc1	40*	VCAM1 pot conf=-6
CCOC(=O)c1cnc2c(-c3ccccc3)cnn2c1N	?	VCAM1 pot conf=-4
COC(=O)C(C)Sc1nnc(-c2ccncc2)o1 (stereo unspecified)	-19
c1cc2c(cc1Oc1nc(N3CCOCC3)nc(N3CCOCC3)n1)OCO2	-6
N#CC1=C(N)OC2=C(C(=O)CCC2)C1C1C=CCCC1 (stereo unspecified)	2
C=CCSc1nnc2c(n1)OC=Nc1ccccc1-2	14
N#Cc1cc(-c2ccccc2)nnc1Oc1ccccc1Cl	-3
CC(C)C(=O)Nc1ccc(C(=O)NNC(=O)NC2CCCCC2)cc1	-36
COc1cc(NC(=S)NC(=O)c2ccc(C)cc2C)ccc1NC(=O)c1cccs1	-5
N#CC1=C(N)Oc2n[nH]c(-c3ccccc3)c2C1c1cccnc1 (stereo unspecified)	94*	VCAM1 pot conf=-14
